In the supplement of paper PMC10849652:
Targets with a hit are over-represented here; the source holds about 7,900 in all. About 0.6% of all pairs of compound and target were hits.

How the values were obtained:
Assay in all cases: log2 fold change, soluble protein after heating vs DMSO (PISA); higher = thermal stabilisation; K562 cells, 10 uM, 30 min; active = over 0.2 and 3.5 SD of the protein, either way, in both replicates (recomputed)
[1] = compound: C1=CC=C(C=C1)[C@H](COC2=CC3=C(C=C2)NC(=O)N3)NC(=O)C4=CC=CN(C4=O)CC5=CC(=C(C=C5)F)F
Summary of the method: (§1)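 Values are thermal stability changes relative to control samples and are taken from duplicates. They are stated as log2 fold changes. Before quantification by TMTpro 16plex LC-MS/MS with equalised channel sums, K562 cells at 2×10^6 cells/mL were treated with 10 μM compound for 30 min, heated in aliquots for 3 min across 48°C-58°C, pooled, extracted in PBS with 0.5% NP-40 at 4°C, and centrifuged at 21,000xg for 90 min to give the soluble supernatant.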

[2] = compound: CC1=C(SC2=C1C(=N[C@H](C3=NN=C(N32)C)CC(=O)N)C4=CC=C(C=C4)Cl)C
Summary of the method: as §1

[3] = compound: CC1=C2C(=CC=C1)N=C(N(C2=O)C3=CC=CC=C3C)CN4C=NC5=C(N=CN=C54)N
Summary of the method: as §1

[4] = compound: Cc1sc2c(c1C)C(c1ccc(Cl)cc1)=N[C@@H](CC(=O)OC(C)(C)C)c1nnc(C)n1-2
Summary of the method: as §1

[5] = compound: c1ccc([C@@H]2C[C@H]2NC2CCNCC2)cc1
Summary of the method: as §1

Measured: log2 fold change

ORC3 isoform 2 (UniProt Q9UBD5)
inactive: [1] -0.098 | [2] 0.032 | [3] 0.107 | [4] 0.013 | [5] -0.079

NCAPH (UniProt Q15003)
inactive: [1] -0.067 | [2] 0.011 | [3] 0.109 | [4] -0.007 | [5] 0.001

NDUFA4 (UniProt O00483)
inactive: [1] 0 | [2] 0.005 | [3] 0.014 | [4] -0.031 | [5] 0.046

MRPS35 (UniProt P82673)
inactive: [1] -0.011 | [2] -0.03 | [3] -0.033 | [4] 0.143 | [5] -0.004

MYH16 (UniProt Q9H6N6)
inactive: [1] -0.164 | [2] -0.042 | [3] -0.142 | [4] 0.069 | [5] -0.034

OXR1 (UniProt Q8N573)
inactive: [1] -0.021 | [2] 0.026 | [3] 0.039 | [4] -0.041 | [5] -0.069

NFYB (UniProt P25208)
inactive: [1] -0.015 | [2] -0.119 | [3] -0.165 | [4] -0.048 | [5] 0.057

PAFAH2 (UniProt Q99487)
inactive: [1] -0.191 | [2] 0.016 | [3] 0.066 | [4] -0.117 | [5] -0.141

NDUFA7 (UniProt O95182)
inactive: [1] 0.007 | [2] 0.002 | [3] 0.007 | [4] 0.008 | [5] 0.034

NOP56 (UniProt O00567)
inactive: [1] 0.045 | [2] -0.289 | [3] -0.281 | [4] 0.154 | [5] 0.024

MSH6 (UniProt P52701)
inactive: [1] -0.24 | [2] 0.08 | [3] 0.127 | [4] -0.056 | [5] -0.008

MRPS15 (UniProt P82914)
inactive: [1] -0.035 | [2] 0.077 | [3] -0.056 | [4] 0.066 | [5] -0.097

NDUFAF6 (UniProt Q330K2)
inactive: [1] -0.048 | [2] 0.003 | [3] -0.006 | [4] 0.063 | [5] 0.024

NUMB (UniProt P49757)
inactive: [1] 0 | [2] 0.035 | [3] 0.046 | [4] 0.023 | [5] -0.009

OGFOD1 (UniProt Q8N543)
inactive: [1] -0.02 | [2] 0.047 | [3] 0.041 | [4] -0.015 | [5] -0.007

NDUFB7 (UniProt P17568)
inactive: [1] -0.032 | [2] -0.01 | [3] -0.004 | [4] -0.015 | [5] 0.03

NME7 (UniProt Q9Y5B8)
inactive: [1] -0.112 | [2] 0.098 | [3] 0.175 | [4] 0.096 | [5] -0.038

NSMCE4A (UniProt Q9NXX6)
inactive: [1] 0.123 | [2] 0.03 | [3] -0.088 | [4] -0.037 | [5] -0.014

MON2 isoform 5 (UniProt Q7Z3U7)
inactive: [1] -0.023 | [2] 0.016 | [3] 0.109 | [4] -0.025 | [5] -0.073

OAT (UniProt P04181)
inactive: [1] -0.019 | [2] 0.083 | [3] 0.05 | [4] -0.024 | [5] -0.045

NDUFA9 (UniProt Q16795)
inactive: [1] -0.005 | [2] 0.075 | [3] 0.078 | [4] -0.014 | [5] -0.054

NOLC1 isoform 2 (UniProt Q14978)
inactive: [1] 0 | [2] -0.029 | [3] 0.002 | [4] -0.012 | [5] 0.108

NOSIP (UniProt Q9Y314)
Chain of UniProt Q9Y314 (Q9Y314 whole entry, looked up): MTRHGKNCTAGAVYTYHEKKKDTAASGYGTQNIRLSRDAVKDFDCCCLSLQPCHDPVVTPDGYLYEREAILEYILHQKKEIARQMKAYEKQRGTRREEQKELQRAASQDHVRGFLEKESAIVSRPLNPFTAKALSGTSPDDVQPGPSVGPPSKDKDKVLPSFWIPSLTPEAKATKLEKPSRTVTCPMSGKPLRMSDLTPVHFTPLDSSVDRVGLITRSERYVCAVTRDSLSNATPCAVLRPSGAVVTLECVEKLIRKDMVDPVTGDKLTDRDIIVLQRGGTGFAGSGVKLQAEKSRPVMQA
inactive: [1] 0.056 | [2] 0.043 | [3] 0.179 | [4] -0.043 | [5] 0.016

MTFR1L (UniProt Q9H019)
Chain of UniProt Q9H019 (Q9H019 whole entry, looked up): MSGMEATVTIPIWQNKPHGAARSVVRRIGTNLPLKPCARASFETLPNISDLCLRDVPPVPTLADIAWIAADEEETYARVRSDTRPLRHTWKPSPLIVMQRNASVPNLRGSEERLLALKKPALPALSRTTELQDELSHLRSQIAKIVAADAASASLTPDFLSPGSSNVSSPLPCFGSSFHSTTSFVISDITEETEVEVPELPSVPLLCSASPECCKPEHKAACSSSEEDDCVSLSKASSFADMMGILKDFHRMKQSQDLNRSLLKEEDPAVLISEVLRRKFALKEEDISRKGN
inactive: [1] -0.036 | [2] -0.009 | [3] 0.066 | [4] 0.048 | [5] 0.028

NPC1L1 (UniProt Q9UHC9)
Chain of UniProt Q9UHC9 (Q9UHC9 whole entry, looked up): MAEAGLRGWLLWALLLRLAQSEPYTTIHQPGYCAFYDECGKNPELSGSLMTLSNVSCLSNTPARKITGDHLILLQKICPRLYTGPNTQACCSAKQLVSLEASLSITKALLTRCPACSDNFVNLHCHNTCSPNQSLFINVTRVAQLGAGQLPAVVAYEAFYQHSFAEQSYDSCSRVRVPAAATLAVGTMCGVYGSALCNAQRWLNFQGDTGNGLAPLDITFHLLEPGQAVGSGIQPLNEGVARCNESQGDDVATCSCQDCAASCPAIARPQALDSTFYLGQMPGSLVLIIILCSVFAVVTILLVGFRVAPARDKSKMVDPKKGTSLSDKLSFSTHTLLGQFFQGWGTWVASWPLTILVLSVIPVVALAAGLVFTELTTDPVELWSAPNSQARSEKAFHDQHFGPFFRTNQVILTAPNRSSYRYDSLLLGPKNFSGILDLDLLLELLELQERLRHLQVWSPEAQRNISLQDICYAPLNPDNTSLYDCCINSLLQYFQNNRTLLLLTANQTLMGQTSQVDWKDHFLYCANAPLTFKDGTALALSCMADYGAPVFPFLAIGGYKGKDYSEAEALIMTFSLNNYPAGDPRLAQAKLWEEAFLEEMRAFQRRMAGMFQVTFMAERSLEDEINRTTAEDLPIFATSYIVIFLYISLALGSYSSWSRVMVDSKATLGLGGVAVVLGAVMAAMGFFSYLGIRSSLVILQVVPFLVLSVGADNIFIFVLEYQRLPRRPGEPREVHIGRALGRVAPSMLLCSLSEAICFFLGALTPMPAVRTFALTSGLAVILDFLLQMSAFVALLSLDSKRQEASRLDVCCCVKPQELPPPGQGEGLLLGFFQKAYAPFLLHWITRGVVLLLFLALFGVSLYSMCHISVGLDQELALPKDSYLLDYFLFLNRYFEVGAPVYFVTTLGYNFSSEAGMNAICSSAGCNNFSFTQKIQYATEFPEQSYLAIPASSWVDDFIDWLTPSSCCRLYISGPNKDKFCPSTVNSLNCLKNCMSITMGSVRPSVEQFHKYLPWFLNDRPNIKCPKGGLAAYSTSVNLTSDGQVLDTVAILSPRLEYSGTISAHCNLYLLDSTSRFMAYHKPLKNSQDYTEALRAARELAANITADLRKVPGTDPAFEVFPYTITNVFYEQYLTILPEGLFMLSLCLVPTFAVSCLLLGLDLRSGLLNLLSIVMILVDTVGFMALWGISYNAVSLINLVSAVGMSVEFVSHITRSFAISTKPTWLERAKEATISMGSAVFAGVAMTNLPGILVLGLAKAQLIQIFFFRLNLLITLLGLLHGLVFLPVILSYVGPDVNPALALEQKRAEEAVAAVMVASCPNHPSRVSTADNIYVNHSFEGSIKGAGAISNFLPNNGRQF
inactive: [1] 0.183 | [2] 0.063 | [3] 0.024 | [4] 0.007 | [5] 0.047

MPHOSPH10 (UniProt O00566)
inactive: [1] 0.023 | [2] -0.279 | [3] -0.206 | [4] 0.094 | [5] -0.024

OGFR (UniProt Q9NZT2)
inactive: [1] -0.016 | [2] -0.057 | [3] 0.016 | [4] 0.095 | [5] -0.046

NDUFS8 (UniProt O00217)
Chain of UniProt O00217 (O00217 whole entry, looked up): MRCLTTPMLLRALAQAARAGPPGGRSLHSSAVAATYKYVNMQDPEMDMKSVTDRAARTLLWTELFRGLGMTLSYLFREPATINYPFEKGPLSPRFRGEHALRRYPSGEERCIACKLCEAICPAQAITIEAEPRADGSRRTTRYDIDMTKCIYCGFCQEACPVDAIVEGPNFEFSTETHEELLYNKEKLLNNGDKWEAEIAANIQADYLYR
inactive: [1] -0.049 | [2] 0.1 | [3] 0.082 | [4] -0.023 | [5] -0.02

NEMP1 (UniProt O14524)
inactive: [1] 0.015 | [2] -0.003 | [3] 0.036 | [4] 0.048 | [5] -0.018

NUDT16 (UniProt Q96DE0)
inactive: [1] 0.029 | [2] 0.085 | [3] -0.045 | [4] -0.075 | [5] -0.006

MYLK (UniProt Q15746)
Chain of UniProt Q15746 (Q15746 whole entry, looked up): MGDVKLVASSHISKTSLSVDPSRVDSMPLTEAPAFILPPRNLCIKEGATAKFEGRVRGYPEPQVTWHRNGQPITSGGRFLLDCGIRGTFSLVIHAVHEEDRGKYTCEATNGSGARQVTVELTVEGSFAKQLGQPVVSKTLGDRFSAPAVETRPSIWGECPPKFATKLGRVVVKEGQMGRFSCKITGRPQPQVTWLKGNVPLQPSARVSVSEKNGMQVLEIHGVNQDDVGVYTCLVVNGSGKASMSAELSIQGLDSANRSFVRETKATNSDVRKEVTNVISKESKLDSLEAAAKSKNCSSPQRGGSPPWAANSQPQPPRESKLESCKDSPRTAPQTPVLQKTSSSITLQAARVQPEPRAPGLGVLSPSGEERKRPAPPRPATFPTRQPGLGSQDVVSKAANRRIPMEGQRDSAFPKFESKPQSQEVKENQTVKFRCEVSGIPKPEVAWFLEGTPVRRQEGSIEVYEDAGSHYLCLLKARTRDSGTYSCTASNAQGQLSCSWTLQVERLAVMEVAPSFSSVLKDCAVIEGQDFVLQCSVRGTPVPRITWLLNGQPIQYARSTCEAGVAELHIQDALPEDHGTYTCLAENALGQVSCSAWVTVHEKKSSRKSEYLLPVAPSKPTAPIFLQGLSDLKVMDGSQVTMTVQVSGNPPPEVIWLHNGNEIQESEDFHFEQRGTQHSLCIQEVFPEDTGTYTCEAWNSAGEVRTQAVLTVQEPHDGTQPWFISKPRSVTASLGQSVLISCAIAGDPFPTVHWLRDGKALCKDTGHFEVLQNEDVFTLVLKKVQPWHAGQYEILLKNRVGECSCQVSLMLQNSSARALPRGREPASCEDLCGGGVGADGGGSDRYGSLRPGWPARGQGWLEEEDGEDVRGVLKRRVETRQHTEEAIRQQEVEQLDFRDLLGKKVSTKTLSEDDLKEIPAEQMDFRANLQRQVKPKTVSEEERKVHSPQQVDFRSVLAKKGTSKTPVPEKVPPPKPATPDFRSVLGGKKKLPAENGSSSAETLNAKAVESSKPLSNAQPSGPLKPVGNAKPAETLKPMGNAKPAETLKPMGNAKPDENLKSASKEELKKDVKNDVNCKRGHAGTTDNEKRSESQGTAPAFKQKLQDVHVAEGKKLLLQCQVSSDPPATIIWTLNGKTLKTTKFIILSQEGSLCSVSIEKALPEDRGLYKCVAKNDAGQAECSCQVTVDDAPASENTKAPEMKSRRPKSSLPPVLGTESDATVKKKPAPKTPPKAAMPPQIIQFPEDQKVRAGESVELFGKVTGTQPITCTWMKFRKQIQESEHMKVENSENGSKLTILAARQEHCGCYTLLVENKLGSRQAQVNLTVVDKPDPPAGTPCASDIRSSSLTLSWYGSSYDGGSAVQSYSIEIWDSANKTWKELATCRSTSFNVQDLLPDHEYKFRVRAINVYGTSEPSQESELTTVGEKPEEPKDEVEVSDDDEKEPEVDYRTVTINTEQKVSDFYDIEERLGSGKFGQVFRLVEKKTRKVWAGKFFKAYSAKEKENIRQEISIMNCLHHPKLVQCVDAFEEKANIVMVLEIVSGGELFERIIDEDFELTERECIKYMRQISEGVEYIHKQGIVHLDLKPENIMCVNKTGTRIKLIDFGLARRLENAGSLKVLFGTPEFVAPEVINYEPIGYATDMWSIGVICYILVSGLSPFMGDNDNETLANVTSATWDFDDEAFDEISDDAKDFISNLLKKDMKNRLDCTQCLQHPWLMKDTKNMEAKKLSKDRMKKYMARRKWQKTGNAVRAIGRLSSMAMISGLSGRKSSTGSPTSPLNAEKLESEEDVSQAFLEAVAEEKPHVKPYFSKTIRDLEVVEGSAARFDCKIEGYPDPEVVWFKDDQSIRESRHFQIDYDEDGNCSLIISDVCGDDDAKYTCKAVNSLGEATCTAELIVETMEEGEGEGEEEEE
inactive: [1] -0.08 | [2] -0.053 | [3] 0.096 | [4] 0.118 | [5] -0.21

MKRN2 (UniProt Q9H000)
inactive: [1] 0.029 | [2] 0.046 | [3] 0.143 | [4] 0.122 | [5] -0.017

NOP53 (UniProt Q9NZM5)
inactive: [1] 0.103 | [2] -0.332 | [3] -0.415 | [4] 0.353 | [5] 0.097

OTULIN (UniProt Q96BN8)
Chain of UniProt Q96BN8 (Q96BN8 whole entry, looked up): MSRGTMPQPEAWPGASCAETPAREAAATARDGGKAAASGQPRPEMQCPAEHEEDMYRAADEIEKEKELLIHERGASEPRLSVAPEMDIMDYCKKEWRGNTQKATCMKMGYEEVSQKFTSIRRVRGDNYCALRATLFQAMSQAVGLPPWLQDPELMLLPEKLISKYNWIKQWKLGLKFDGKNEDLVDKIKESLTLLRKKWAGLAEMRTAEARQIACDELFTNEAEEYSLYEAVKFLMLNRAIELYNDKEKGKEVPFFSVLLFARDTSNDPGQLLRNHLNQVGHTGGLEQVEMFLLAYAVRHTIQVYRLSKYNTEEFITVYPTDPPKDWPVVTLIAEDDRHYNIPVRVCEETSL
inactive: [1] -0.07 | [2] -0.019 | [3] 0.124 | [4] 0.005 | [5] 0.005

MRPS2 (UniProt Q9Y399)
inactive: [1] -0.084 | [2] 0.147 | [3] -0.042 | [4] 0.079 | [5] 0.003

NUDCD2 (UniProt Q8WVJ2)
inactive: [1] -0.037 | [2] 0.113 | [3] 0.099 | [4] 0.017 | [5] 0.037

NUP98 (UniProt P52948)
inactive: [1] -0.041 | [2] 0.032 | [3] 0.071 | [4] -0.005 | [5] -0.011

PAAF1 (UniProt Q9BRP4)
inactive: [1] -0.012 | [2] 0.043 | [3] 0.076 | [4] -0.014 | [5] 0.008

NME1 isoform 2 (UniProt P15531)
inactive: [1] 0.095 | [2] 0.142 | [3] 0.069 | [4] 0.033 | [5] -0.108

NR2C2AP isoform 2 (UniProt Q86WQ0)
inactive: [1] -0.016 | [2] 0.043 | [3] 0.081 | [4] -0.067 | [5] 0.032

MT-ND1 (UniProt P03886)
inactive: [1] -0.024 | [2] -0.12 | [3] -0.24 | [4] -0.102 | [5] 0.177

MPP1 (UniProt Q00013)
inactive: [1] -0.055 | [2] -0.06 | [3] 0.051 | [4] -0.024 | [5] 0.013

MT-ND2 (UniProt P03891)
inactive: [1] 0.023 | [2] 0.123 | [3] -0.118 | [4] -0.03 | [5] -0.003

MSTO1 (UniProt Q9BUK6)
Chain of UniProt Q9BUK6 (Q9BUK6 whole entry, looked up): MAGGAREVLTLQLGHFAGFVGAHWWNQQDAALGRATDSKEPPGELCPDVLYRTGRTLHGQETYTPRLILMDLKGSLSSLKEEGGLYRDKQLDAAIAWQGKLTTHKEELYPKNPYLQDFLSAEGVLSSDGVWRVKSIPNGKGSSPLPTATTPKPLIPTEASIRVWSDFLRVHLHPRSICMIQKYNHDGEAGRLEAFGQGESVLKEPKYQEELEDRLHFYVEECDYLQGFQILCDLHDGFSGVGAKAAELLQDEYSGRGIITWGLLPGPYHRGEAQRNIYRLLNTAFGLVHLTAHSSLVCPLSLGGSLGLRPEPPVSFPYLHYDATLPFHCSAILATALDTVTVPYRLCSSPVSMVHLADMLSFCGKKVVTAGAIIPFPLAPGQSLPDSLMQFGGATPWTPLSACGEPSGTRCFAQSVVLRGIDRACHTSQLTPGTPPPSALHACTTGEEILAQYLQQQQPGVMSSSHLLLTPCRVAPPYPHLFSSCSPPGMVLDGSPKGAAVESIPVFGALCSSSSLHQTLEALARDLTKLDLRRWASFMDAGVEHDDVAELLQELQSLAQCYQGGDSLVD
inactive: [1] -0.041 | [2] 0.046 | [3] 0.002 | [4] -0.005 | [5] -0.071

MKNK1 (UniProt Q9BUB5)
inactive: [1] -0.056 | [2] 0.039 | [3] 0.065 | [4] 0.03 | [5] -0.009

MINK1 (UniProt Q8N4C8)
inactive: [1] -0.036 | [2] 0.024 | [3] -0.01 | [4] 0.037 | [5] 0.005

NDUFA6 (UniProt P56556)
inactive: [1] -0.017 | [2] 0.121 | [3] 0.104 | [4] -0.067 | [5] -0.039

NCBP2AS2 (UniProt Q69YL0)
inactive: [1] 0.02 | [2] 0.019 | [3] 0.048 | [4] -0.038 | [5] -0.003

NASP (UniProt P49321)
inactive: [1] -0.009 | [2] 0.049 | [3] 0.054 | [4] -0.022 | [5] 0.013

OSBPL8 (UniProt Q9BZF1)
inactive: [1] -0.051 | [2] -0.071 | [3] 0.007 | [4] -0.018 | [5] -0.002

NPC1 (UniProt O15118)
inactive: [1] -0.034 | [2] -0.038 | [3] -0.017 | [4] 0.009 | [5] 0.049

MYL12B (UniProt O14950)
inactive: [1] 0.028 | [2] 0.054 | [3] 0.009 | [4] -0.025 | [5] -0.077

MTOR (UniProt P42345)
inactive: [1] -0.044 | [2] 0.021 | [3] 0.092 | [4] -0.001 | [5] -0.028
